Assay type in all cases: functional
Assay [1] concerns Plasmodium falciparum. Briefly: GSK_TCMDC: Inhibition of Plasmodium falciparum 3D7 in whole red blood cells, using parasite LDH activity as an index of growth. Test compounds present at 2uM.
Assay [2] concerns Plasmodium falciparum. Kind of assay: GSK_TCMDC: Inhibition of Plasmodium falciparum Dd2 in whole red blood cells, using parasite LDH activity as an index of growth. Test compounds present at 2uM.
Assay [3] deals with HepG2. Briefly: GSK_TCMDC: Percent inhibition of human HepG2 cell line. Test compounds present at 10uM.

One may read the Inhibition as the drop in the measured response relative to a control, in per cent.

As to `Cc1ccc(Oc2ccc(NC(=O)CNc3ccccc3N3CCCC3=O)cc2)cc1`, the Inhibition in assay [1] amounted to 98%; in assay [2], 97%; in assay [3], 14%.

On to `COc1ccccc1-c1ccc(C(=O)NCC2CCCN(Cc3cccc(C(F)(F)F)c3)C2)s1.O=C(O)C(F)(F)F` (stereo unspecified), for which the Inhibition in assay [1] is recorded as 81%; in assay [2] it was 37%; in assay [3], 18%.

Regarding `Fc1ccc(Nc2nnc(CNC3CCN(Cc4ccc(Cl)c(Cl)c4)CC3)[nH]2)cc1`, the Inhibition turned out to be 100% in assay [1], 36% in assay [2] and 18% in assay [3].

`O=C(CCCCCNC(=O)c1ccc(O)c(-c2ccc(Cl)c(Cl)c2)c1)NCc1cccc(C(F)(F)F)c1`: the results for the Inhibition in assay [1], in assay [2] and in assay [3] were 92%, 10% and 2%, respectively.

For `Cc1cccc2nc(-c3ccc(-c4ccc(CN5CCCCC5)cc4)s3)[nH]c12.O=C(O)C(F)(F)F`, the Inhibition in assay [1] is 99%; in assay [2] it was 87%; in assay [3], 16%.

In the case of `COc1ccc2c(NN=Cc3ccccc3)ccnc2c1`, the Inhibition came to 100% in assay [1], 98% in assay [2] and 18% in assay [3].

On to `CC(C)(CNCc1cc(Cl)cc(Cl)c1)c1nc(-c2ccnc(N)n2)c(-c2ccc(Cl)c(O)c2)[nH]1.Cl`, for which the figures for the Inhibition in assay [1], in assay [2] and in assay [3] were 92%, 2% and 54%, respectively.

`O=C(Nc1cccc(-c2nn3ncccc3c2-c2ccnc(Nc3ccc(N4CCOCC4)cc3)n2)c1)c1c(F)cccc1F`: the Inhibition in assay [1] came out at 100%; in assay [2], 75%; in assay [3] it was 75%.

Turning to `O=[N+]([O-])c1ccc(-n2nc(Cc3ccccc3)n(Cc3cccc(F)c3)c2=S)c(C(F)(F)F)c1`, the figures for the Inhibition in assay [1], in assay [2] and in assay [3] were 100%, 100% and 4%, respectively.

Consider `CCCc1ccc(S(=O)(=O)NC2CCN(c3ccnc(Nc4ccc(OC)cc4)n3)C2)cc1` (stereo unspecified), for which the values for the Inhibition in assay [1], in assay [2] and in assay [3] were 89%, 45% and 42%, respectively.

Take `O=C(Nc1ccc(Cl)c(C(F)(F)F)c1)N[C@H]1CCN(CCCCCNC(=O)C2CC2c2ccc(Cl)c(Cl)c2)C1` (stereo partly specified): the Inhibition is 94% in assay [1], 0% in assay [2] and 39% in assay [3].

In the case of `COc1cccc2cc(C(=O)N[C@@H](CC(C)C)C(=O)N[C@H](C=NN3CCOC3=O)Cc3ccccc3)oc12`, the Inhibition was determined as 96% in assay [1], 70% in assay [2] and 6% in assay [3].

For the compound `CCN(CC)CCN(Cc1ccc(-c2ccc(C(F)(F)F)cc2)cc1)C(=O)Cn1c(CCc2cccc(F)c2F)cc(=O)c(C)c1C.O=C(O)C(O)C(O)C(=O)O`, the Inhibition in assay [1] stood at 97%; in assay [2], 87%; in assay [3], 35%.

Turning to `O=C(/C=C/c1ccc2ccccc2c1)NCC1(c2ccc(-c3ccccc3)cc2)CCOCC1`, the Inhibition in assay [1] is 95%; in assay [2], 34%; in assay [3], 9%.

Consider `CC(C)=CC1C(C(=O)n2c(=N)[nH]c3ccccc32)C1(C)C` (stereo unspecified), for which the Inhibition in assay [1] is reported as 99%; in assay [2] it was 3%; in assay [3] it was 16%.

In the case of `COc1cc(CNCCC(C)C)ccc1OCc1cccc(COc2ccc(CNCCC(C)C)cc2OC)c1.Cl`, the Inhibition is on record as 99% in assay [1], 20% in assay [2] and 97% in assay [3].

Turning to `CCC(CC)N1C(=O)C(c2ccccc2)(c2ccccc2)N=C1N.O=CO`, the Inhibition in assay [1] is 96%; in assay [2] it was 61%; in assay [3], 14%.

With `O=C(Nc1ccccc1O)c1ccc(Oc2cccc(C(=O)Nc3ccccc3O)c2)cc1`, the Inhibition in assay [1] came out at 97%; in assay [2], 70%; in assay [3], 33%.

Consider `O=C(CCn1cncn1)N1CCCC(c2[nH]c3ccccc3c2-c2ccncc2)C1` (stereo unspecified), for which the Inhibition in assay [1] is given as 97%; in assay [2], 79%; in assay [3] it was 1%.

Regarding `COc1cc2ccccc2cc1OCCCN1CCN(CC(c2ccc(F)cc2)N2CCN(C(C)C)CC2)CC1.Cl` (stereo unspecified), the Inhibition in assay [1] is listed as 100%; in assay [2] it was 92%; in assay [3], 72%.

On to `O=C(Nc1ccccc1)N(Cc1ccc(-c2ccc(CNCc3ccc4c(c3)OCO4)cc2)cc1)C1CCN(Cc2ccccc2)CC1.O=C(O)C(F)(F)F`, for which the figures for the Inhibition in assay [1], in assay [2] and in assay [3] were 98%, 41% and 21%, respectively.

As to `N#CN1CC[C@@H](OC(=O)N[C@@H]2C[C@H]2c2ccccc2)C1`, the Inhibition in assay [1] turned out to be 84%; in assay [2], 56%; in assay [3], 0%.

As to `CC(C)(C)c1ccc(CNCC(C)(C)c2nc(-c3ccnc(N)n3)c(-c3ccc(Cl)c(O)c3)[nH]2)cc1.Cl`, the results for the Inhibition in assay [1], in assay [2] and in assay [3] were 100%, 54% and 28%, respectively.

As to `Cc1ccc(NC(=O)C(C)Sc2nnc(-c3ccccc3Br)[nH]2)cc1` (stereo unspecified), the Inhibition in assay [1] is listed as 89%; in assay [2], 90%; in assay [3], 2%.

Consider `N#Cc1cccc(NC(=O)c2cccc(S(=O)(=O)NC3CCN(CC4CCCCC4)C3)c2)c1.O=C(O)C(F)(F)F` (stereo unspecified), for which the Inhibition in assay [1] is on record as 100%; in assay [2] it was 27%; in assay [3], 29%.

In the case of `Cc1cccc2nc(-c3cccc(-c4cccc(NC(=O)C5CC(=O)Nc6ccccc65)c4)c3)[nH]c12` (stereo unspecified), the results for the Inhibition in assay [1], in assay [2] and in assay [3] were 85%, 25% and 13%, respectively.

On to `COc1cc(F)c2ncc(C#N)c(CCN3CCC(NCc4ccc5c(c4)OCCO5)CC3)c2c1.Cl`, for which the Inhibition in assay [1] is given as 97%; in assay [2] it was 59%; in assay [3], 5%.

For the origin of these results see ChEMBL document CHEMBL1157539, “Thousands of chemical starting points for antimalarial lead identification” (Nature, 2010).
